High-throughput results: PubChem, National Center for Advancing Translational Sciences (NCATS)
KB-3-1 cytotox: kills parental KB-3-1 adenocarcinoma cells. KB-3-1 viability, CellTiter-Glo ATP luminescence, 72 h. Potency, µM (highest dose often 46.1 µM), usual class: cytotoxic. 1.4% of 400,000 active; also: nearly all actives have a fitted effect of over 60% in size
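Cytotoxicity measured as CellTiter-Glo luminescence after 72 h at 37 C. Compound titrations were pinned onto drug-naive KB-3-1 parental adenocarcinoma cells grown in DMEM with 10% FBS, and normalized data fitted to concentration-response curves.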
KB-V1 cytotox: kills drug-selected multidrug resistant KB-V1 cells; KB-V1 MDR cells viability, CellTiter-Glo, 72 h; Potency, µM (series often up to 46.1 µM), actives largely listed as cytotoxic; 3.4% of 400,000 active; AID 1347076; also: nearly all actives have a fitted effect of over 60% in size
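Readout: CellTiter-Glo luminescence, 10 min after addition. Cells: KB-V1 MDR subline, 72 h at 37 degrees C with compound. Analysis: corrected, normalized data fitted to concentration-effect curves.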
MCF10A rereplic: DNA re-replication induction in MCF 10a cells. Potency, µM (top dose mostly 46.1 µM), hits mostly activators. MCF 10A DNA re-replication, Hoechst nuclear intensity, 48 h. 2.9% of 350,000 active; also: nearly all actives have a fitted effect of over 50% in size
HT1080-NT tox: kills 2HG-producing HT-1080-NT fibrosarcoma cells; 1.6% of 360,000 active; HT-1080-NT fibrosarcoma viability, CellTiter-Glo ATP luminescence, 48 h; Potency, µM (series often up to 46.1 µM), actives largely listed as cytotoxic; AID 686970;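 also: NT is the 2HG producing partner of a matched IDH1 knockdown line; nearly all actives have a fitted effect of over 55% in size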
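A 48-hour cytotoxicity screen used HT-1080-NT cells plated 2 hours before compound delivery. ATP-based CellTiter-Glo luminescence measured viability, normalized to DMSO and no-cell controls.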
HT1080 IDH1KD tx: toxicity to HT-1080 IDH1 knockdown cells (counter line). HT-1080 IDH1 knockdown viability, ATP luminescence, 48 h. 2% of 360,000 active. AID 686971. Potency, µM (titrated, usually from 46.1 µM), hits mostly cytotoxic
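IDH1KD HT-1080 cells, 750/well, RPMI + 5% FBS; compound pinned after 2 h settling; 48 h, 37 °C; CellTiter-Glo luminescence; % activity normalised to DMSO and no-cell wells; curves fitted, classed by r2 and efficacy.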
SW480 rereplic: inducers of DNA re-replication in SW480 colon cancer cells; SW480 DNA re-replication, Hoechst DNA content imaging, 48 h; Potency, µM (series often up to 46.1 µM), hits mostly activators; 1.8% of 340,000 active; AID 624297; also: nearly all actives have a fitted effect of over 55% in size
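SW480 cells exposed to compounds for 48 hr at 37 C, 5% CO2, then Hoechst-stained 40 min. Nuclear DNA content imaged by fluorescence scanning (405 nm excitation, 500-530 nm emission); re-replication scored as increased high-intensity nuclei.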
Each line names hits and unclear results; the compound was inactive in the other large screens. Hits are enriched below; roughly 8% of the tested compounds scored in any of these assays. Calls follow the shape of the dose curve; as a rule, active = well fitted curve in the direction sought with a large enough effect; inconclusive = small, poorly fitted or top-dose-only effect, or another doubt; inactive = no such curve, though single readings can be large; an effect the other way counts as inactive or inconclusive.

COc1ccc(NC(C)=O)cc1NS(=O)(=O)c1ccc2c(c1)OCCO2	KB-3-1 cytotox inconclusive, SW480 rereplic inconclusive
O=C(CCS(=O)(=O)c1cccc2nonc12)Nc1c(F)cccc1F	none (no result: MCF10A rereplic, HT1080-NT tox, HT1080 IDH1KD tx, SW480 rereplic)
C[C@]1(c2ccccc2)OC(C(=O)O)=CC1=O	none (no result: KB-3-1 cytotox, KB-V1 cytotox, HT1080-NT tox, HT1080 IDH1KD tx)
CN(C)CCCN1C(=O)c2cc3ccccc3cc2C1=O	none
Cc1ccc(S(=O)(=O)c2cn(CC(=O)Nc3ccc4c(c3)OCO4)c3ccccc3c2=O)cc1	none (no result: MCF10A rereplic, HT1080-NT tox, HT1080 IDH1KD tx, SW480 rereplic)
CC1CCc2nc3ncn(Cc4ccccc4C#N)c(=O)c3cc2C1 (configuration not stated)	none (no result: MCF10A rereplic, HT1080-NT tox, HT1080 IDH1KD tx, SW480 rereplic)
Cc1ccc2nc(NC(=O)c3ccc(S(=O)(=O)N4CCC(C)CC4)cc3)sc2c1	none (no result: MCF10A rereplic, HT1080-NT tox, HT1080 IDH1KD tx, SW480 rereplic)
Cc1nc2c(OCc3cccc(Cl)c3)cccn2c1N(C)Cc1cccs1	KB-3-1 cytotox inconclusive, KB-V1 cytotox 18.4µM, HT1080-NT tox inconclusive, HT1080 IDH1KD tx inconclusive (no result: MCF10A rereplic, SW480 rereplic)
COc1ccccc1NC(=O)C(=O)N(c1cccnc1)C(C(=O)NC(C)(C)C)c1ccccc1F (configuration not stated)	MCF10A rereplic inconclusive
Cc1ccc(C2Oc3ccccc3C3=C2C(c2cccs2)n2ncnc2N3)cc1 (configuration not stated)	KB-3-1 cytotox 9.2µM, MCF10A rereplic 5.8µM, HT1080-NT tox 21µM, HT1080 IDH1KD tx inconclusive, SW480 rereplic inconclusive
COC(=O)C(=Cc1ccc(OCc2ccc([N+](=O)[O-])cc2)c(OC)c1)C(=O)OC	KB-V1 cytotox inconclusive, MCF10A rereplic 1.5µM, HT1080-NT tox inconclusive, HT1080 IDH1KD tx inconclusive
CCOC(=O)c1c(NC(=O)CSc2nnc(CNC(=O)c3ccco3)n2C)sc2c1CCC2	KB-V1 cytotox 20.6µM
Cc1ccnc(NC(=O)C2CCCN(c3ncnc4c3nc3n4CCCCC3)C2)c1 (configuration not stated)	MCF10A rereplic inconclusive
COc1cccc2c1C(=O)c1c(O)c3c(c(O)c1C2=O)CC(O)(C(C)=O)CC3OC1CC(O)C(O)C(C)O1 (configuration not stated)	KB-3-1 cytotox inconclusive, KB-V1 cytotox inconclusive, HT1080-NT tox inconclusive, HT1080 IDH1KD tx 23µM, SW480 rereplic inconclusive
CCC(CC)C(=O)Nc1cccc(C(=O)N2CCOCC2)c1	none
O=C(COC(=O)Cc1ccccc1[N+](=O)[O-])Nc1nnc(-c2ccccc2)o1	KB-V1 cytotox inconclusive, MCF10A rereplic 18µM
Cc1c(-c2nnnn2-c2ccc(F)cc2)cnc2cc3c(cc12)OCO3	none
COc1ccc(-c2cc(C(=O)Nc3ccccc3N3CCOCC3)c3ccccc3n2)cc1OC	KB-3-1 cytotox inconclusive, KB-V1 cytotox inconclusive, MCF10A rereplic 16µM, HT1080 IDH1KD tx inconclusive, SW480 rereplic inconclusive
COC(=O)c1ccn(-c2nc(-c3ccc(Cl)cc3)cc(C(F)(F)F)n2)n1	none (no result: MCF10A rereplic, HT1080-NT tox, HT1080 IDH1KD tx, SW480 rereplic)
CCOc1cc(Br)cc(/C=C2\SC(=Nc3ccccc3)NC2=O)c1O	KB-3-1 cytotox inconclusive, KB-V1 cytotox inconclusive, MCF10A rereplic 8.2µM
CC(=O)C1=NN(c2ccccc2)C(c2ccc3c(c2)OCO3)N1c1ccccc1 (configuration not stated)	KB-3-1 cytotox inconclusive, MCF10A rereplic 8.2µM, SW480 rereplic 5.8µM
O=C1/C(=C/c2ccccc2)SC(=S)N1C1CCS(=O)(=O)C1 (configuration not stated)	KB-3-1 cytotox inconclusive, MCF10A rereplic inconclusive
COc1ccc(OC)c(Nc2cc(C)nc3nc(C)nn23)c1	KB-3-1 cytotox 7.3µM, KB-V1 cytotox 21µM, MCF10A rereplic inconclusive, SW480 rereplic inconclusive
CC1(C)CC(N2CCCC2)=CC(=[N+]2CCCCCC2)C1	KB-3-1 cytotox inconclusive, HT1080-NT tox inconclusive, HT1080 IDH1KD tx 12µM
CC(C)(C)NC(=O)C(c1ccncc1)N(C(=O)c1csnn1)c1ccccc1 (configuration not stated)	none
O=C1CSC(=S)N1Cc1cccnc1	KB-3-1 cytotox 4.6µM, KB-V1 cytotox 2.9µM, MCF10A rereplic 3.3µM, HT1080-NT tox inconclusive, HT1080 IDH1KD tx inconclusive
CC1(c2nnnn2Cc2ccccc2)CCC(=O)N1Cc1cccnc1 (configuration not stated)	none (no result: MCF10A rereplic, SW480 rereplic)
CC(=O)N1N=C(c2ccccc2)CC1c1ccc2c(c1)OCO2 (configuration not stated)	none
CC1CC(C)C[N+](=C2C=C(N3CCCC3)CC(C)(C)C2)C1 (configuration not stated)	KB-3-1 cytotox 5.8µM, HT1080-NT tox 9.2µM, HT1080 IDH1KD tx inconclusive, SW480 rereplic inconclusive
